Experimental data taken from PubChem BioAssay (NCI).
About 83,000 compounds went through this panel and 20% of them were active in at least one assay; those are over-represented in the sample as a whole.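 How to read the values: 0–100, growth inhibition (40 = 60% inhibited); 0, no net growth; -100 to 0, cell death (-40 = 40% of starting cells died; -100 = all dead).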 Activity calls are given as the source filed them. How the source made its calls: active means growth percent below 10; inactive means the rest.

Tests used:
Assay in all cases: NCI-60 one-dose screen, 48 h (100 = growth as untreated, 0 = no growth, -100 = all killed)
Conditions in all cases: 10 µM unless noted
HCT-15 colon = system: HCT-15 colon
HT29 colon = system: HT29 colon
SNB-75 CNS = system: SNB-75 CNS
SNB-19 CNS = system: SNB-19 CNS
U251 CNS = system: U251 CNS
PC-3 prostate = system: PC-3 prostate
SK-MEL-5 melanoma = system: SK-MEL-5 melanoma
UACC-62 melanoma = system: UACC-62 melanoma
LOX IMVI melanoma = system: LOX IMVI melanoma
SK-MEL-28 melanoma = system: SK-MEL-28 melanoma

Measured: growth

O=C(/C=C/c1ccc(F)cc1)Nc1cccc2cccnc12
inactive: HCT-15 colon 75.4% | HT29 colon 105% | SNB-75 CNS 106% | SNB-19 CNS 109% | U251 CNS 102% | PC-3 prostate 98.5% | SK-MEL-5 melanoma 98.7% | UACC-62 melanoma 91.8% | LOX IMVI melanoma 121% | SK-MEL-28 melanoma 109%

Cc1ccc(S(=O)(=O)NCCCNc2nc(Nc3ccc(N4CCN(C)CC4)cc3)nc3ccsc23)cc1
active: HCT-15 colon 3% | HT29 colon -61.8% | U251 CNS 6.58% | SK-MEL-5 melanoma -84.1% | UACC-62 melanoma -48.3% | LOX IMVI melanoma -77.6% | SK-MEL-28 melanoma -84.5%
inactive: SNB-75 CNS 88.5% | SNB-19 CNS 58.7% | PC-3 prostate 63.5%

Cc1ccc2c(n1)C(=O)C(Cl)=C(Nc1cccc(C(=O)OC(C)(C)C)c1)C2=O
active: LOX IMVI melanoma 8.98%
inactive: HCT-15 colon 47.1% | HT29 colon 114% | SNB-75 CNS 95.7% | SNB-19 CNS 97.6% | U251 CNS 88.5% | PC-3 prostate 72% | SK-MEL-5 melanoma 88.1% | UACC-62 melanoma 90.7% | SK-MEL-28 melanoma 103%

Clc1ccc2[nH]cc(-c3nn4cc(-c5ccncc5)nc4s3)c2c1
active: PC-3 prostate 9.36%
inactive: HCT-15 colon 57.6% | HT29 colon 72.8% | SNB-75 CNS 72.4% | SNB-19 CNS 24.4% | U251 CNS 52.5% | SK-MEL-5 melanoma 38.3% | UACC-62 melanoma 25.8% | LOX IMVI melanoma 49.9% | SK-MEL-28 melanoma 53.8%

CC(Nc1ncnc2ccc(-c3cnc4cnccn34)cc12)c1ccccc1 (stereo not given)
inactive: HCT-15 colon 67.7% | HT29 colon 71.1% | SNB-75 CNS 80.9% | SNB-19 CNS 56.8% | U251 CNS 76.1% | PC-3 prostate 63.8% | SK-MEL-5 melanoma 18.1% | UACC-62 melanoma 53.9% | LOX IMVI melanoma 58.1% | SK-MEL-28 melanoma 78.7%

CC(C)(C)c1cc(NC(=O)Nc2ccc(-c3cn4c5c(sc4n3)CCc3cn(CCCN4CCCCC4)cc3-5)cc2)no1
inactive: SNB-75 CNS 39.5% | UACC-62 melanoma 98%
active: HCT-15 colon -82.7% | HT29 colon -50.7% | SNB-19 CNS -83.5% | U251 CNS -86.3% | PC-3 prostate -74.8% | SK-MEL-5 melanoma -51.9% | LOX IMVI melanoma -96.2% | SK-MEL-28 melanoma -89.8%

Brc1cc(-c2cc(-c3ccc4c(c3)OCCO4)[nH]n2)cs1
inactive: HCT-15 colon 24.4% | HT29 colon 22.6% | SNB-75 CNS 19.9% | SNB-19 CNS 56.9% | U251 CNS 40% | PC-3 prostate 61.8% | SK-MEL-5 melanoma 23.5% | UACC-62 melanoma 54.7% | LOX IMVI melanoma 42.3% | SK-MEL-28 melanoma 58.6%

O=C(Nc1ccc(Cl)c(C(F)(F)F)c1)Nc1ccc2c(ccn2C(=O)c2cccc(F)c2)c1
active: PC-3 prostate 9.11%
inactive: HCT-15 colon 17% | HT29 colon 39.8% | SNB-75 CNS 55% | SNB-19 CNS 39.7% | U251 CNS 23.3% | SK-MEL-5 melanoma 62.9% | UACC-62 melanoma 39.7% | LOX IMVI melanoma 38.4% | SK-MEL-28 melanoma 46.6%

CN(C)c1cccc2c(S(=O)(=O)Nc3cccc(-c4csc(NC(=O)CCCCCN5CCN(CCO)CC5)n4)c3)cccc12
inactive: HCT-15 colon 90.6% | HT29 colon 17% | SNB-75 CNS 80.1% | SNB-19 CNS 87.9% | U251 CNS 70.2% | PC-3 prostate 72.3% | SK-MEL-5 melanoma 79.2% | UACC-62 melanoma 94.1% | LOX IMVI melanoma 12.9%
active: SK-MEL-28 melanoma -7.14%

CCC(=C(c1ccc(OCCN2CCCCCC2)cc1)c1ccc(OCCN2CCCCCC2)cc1)c1ccc(Cl)cc1
inactive: SNB-75 CNS 62% | PC-3 prostate 27.7% | SK-MEL-5 melanoma 21.5%
active: HCT-15 colon -58.9% | HT29 colon -44.7% | SNB-19 CNS -21.3% | U251 CNS -69.8% | UACC-62 melanoma -35.4% | LOX IMVI melanoma -89.6% | SK-MEL-28 melanoma -82%

CC(C)(C)Nc1nc2c(OCCc3ccccc3)cccn2c1-c1cccc(Oc2ccccc2)c1
active: HCT-15 colon 6.6% | HT29 colon 6.41% | SK-MEL-5 melanoma -75% | LOX IMVI melanoma 3.93%
inactive: SNB-75 CNS 43.5% | SNB-19 CNS 24.5% | U251 CNS 13.5% | PC-3 prostate 17.5% | UACC-62 melanoma 15% | SK-MEL-28 melanoma 34%

N#C/C(=N\Nc1ccc(F)cc1)C(=O)Nc1cc(-c2ccccc2)nn1-c1ccccc1
inactive: LOX IMVI melanoma 12.5% | SK-MEL-28 melanoma 22.1%
active: HCT-15 colon 8.61% | HT29 colon 8.84% | SNB-75 CNS -5.46% | SNB-19 CNS 5.24% | U251 CNS 8.65% | PC-3 prostate 7.13% | SK-MEL-5 melanoma -51.4% | UACC-62 melanoma 4.43%

O=C(O)CC1CCN(c2ccc3nnc(Cl)n3n2)CC1
inactive: HCT-15 colon 98.8% | HT29 colon 101% | SNB-75 CNS 84.7% | SNB-19 CNS 100% | U251 CNS 110% | PC-3 prostate 104% | SK-MEL-5 melanoma 101% | UACC-62 melanoma 95.5% | LOX IMVI melanoma 95.6% | SK-MEL-28 melanoma 102%
